biological target: Pyruvate kinase PKLR (Homo sapiens) (UniProt P30613); assay: qHTS for Activators of Human Muscle Isoform Pyruvate Kinase: Extended Characterization against Liver Pyruvate Kinase; details: purified hPK-L, ATP via Kinase-Glo luminescence, 1 h; series mostly up to 57.3 µM; activity change, positive = activation: at the top concentration
Method: Human pyruvate kinase liver (hPK-L) enzyme was supplied as a highly purified (>95% pure) preparation from Harvard Medical School and assayed for its ability to generate ATP from ADP using phosphoenolpyruvate (PEP) as a substrate. ATP generation was detected in a coupled reaction by luciferase-mediated luminescence, an ATP-dependent process. Pyruvate kinase substrates, PEP and ADP, were present in the assay at Km and approximately 10-fold below Km respectively. The enzyme was assayed at an intermediate level of activity to screen for both inhibitors and activators. NIH Chemical Genomics Center [NCGC] NIH Molecular Libraries Probe Centers Network [MLPCN] MLPCN Grant: MH085679 Assay Submitter (PI): Matthew G. Vander Heiden, Harvard Medical School
Three uL of substrate mix (at r.t.) in assay buffer (50 mM Imidazole pH7.2, 50 mM KCl, 7 mM MgCl2, 0.01% Tween 20, 0.05% BSA) was dispensed into white solid bottom 1,536 well microtiter plates so that the final concentrations of substrates in the assay were 0.1 mM ADP and 0.5 mM PEP. 23 nL of compound were delivered by a pin tool and 1 uL of enzyme mix (final concentration of 0.1 nM) in assay buffer (4 degree Celsius) was added. Plates were incubated at room temperature for 1 hour. Two uL of detection mix (Kinase-Glo, Promega; at 4 degree Celsius protected from light) was added and luminescence read by a ViewLux (Perkin Elmer) at 1 second exposure/plate. Data were normalized to the uninhibited (row 31). Additionally, a no enzyme and 5-fold enzyme control was dispensed in row 32, split equally between the two conditions.

Sequence of Pyruvate kinase PKLR (Homo sapiens) (P30613 whole entry, looked up, canonical isoform): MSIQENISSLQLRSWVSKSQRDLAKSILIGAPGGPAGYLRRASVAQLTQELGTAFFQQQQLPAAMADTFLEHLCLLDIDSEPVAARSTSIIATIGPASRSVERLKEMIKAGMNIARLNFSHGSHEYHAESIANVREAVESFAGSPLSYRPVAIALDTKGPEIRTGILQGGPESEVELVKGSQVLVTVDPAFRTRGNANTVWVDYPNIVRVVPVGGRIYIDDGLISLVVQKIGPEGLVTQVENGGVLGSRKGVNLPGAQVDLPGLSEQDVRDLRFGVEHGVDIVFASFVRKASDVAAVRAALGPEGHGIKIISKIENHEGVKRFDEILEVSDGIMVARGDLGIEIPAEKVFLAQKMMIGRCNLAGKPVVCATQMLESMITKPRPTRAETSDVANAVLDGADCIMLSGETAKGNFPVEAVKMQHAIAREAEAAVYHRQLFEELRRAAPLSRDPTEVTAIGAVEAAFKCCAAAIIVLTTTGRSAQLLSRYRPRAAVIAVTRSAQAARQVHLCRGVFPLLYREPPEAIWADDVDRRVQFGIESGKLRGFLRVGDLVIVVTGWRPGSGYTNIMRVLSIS

Activity change, positive = activation, inactive:
COc1cccc(Cn2ncc3c4sc(S(C)=O)cc4n(C)c3c2=O)c1 (stereo not given) 5.38%
Cc1cc2c(s1)c1cnn(Cc3ccc(F)cc3F)c(=O)c1n2C 5.82%
Cc1cc2c(s1)c1cnn(Cc3cc(F)c(F)cc3F)c(=O)c1n2C 5.78%
Cc1cc2c(s1)c1cnn(Cc3c(Cl)ccc(C)c3F)c(=O)c1n2C 13.2%
Cc1cc2c(s1)c1cnn(Cc3cc(F)ccc3F)c(=O)c1n2C 5.89%

— PubChem BioAssay AID602379 (National Center for Advancing Translational Sciences (NCATS), 2012)
